Inhibition data for 40 molecules are collected here from PubChem BioAssay.

Unmarked numbers belong to inactive results. No rule for the calls is given here.

A word on the inhibition: it is the share of the control response that was lost under treatment.

Chain of Pantothenate synthetase (Mycobacterium tuberculosis (strain ATCC 25618 / H37Rv)) (P9WIL5 whole entry, looked up): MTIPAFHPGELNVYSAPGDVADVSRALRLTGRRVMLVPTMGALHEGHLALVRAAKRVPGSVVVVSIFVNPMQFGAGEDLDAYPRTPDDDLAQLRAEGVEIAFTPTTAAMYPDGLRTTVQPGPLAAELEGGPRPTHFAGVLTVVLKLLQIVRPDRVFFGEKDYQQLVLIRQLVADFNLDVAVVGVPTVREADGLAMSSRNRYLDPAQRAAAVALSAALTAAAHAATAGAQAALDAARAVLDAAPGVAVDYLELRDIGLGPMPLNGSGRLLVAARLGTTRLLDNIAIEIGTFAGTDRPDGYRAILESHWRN

The assay addresses Pantothenate synthetase (Mycobacterium tuberculosis (strain ATCC 25618 / H37Rv)) (UniProt P9WIL5). In words: Coupled enzyme confirmation of inhibitors against recombinant Mtb PanC (AID 375).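 Also: 0% = full reaction with vehicle and 100% = no enzyme background.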 As to conditions: coupled enzyme assay; at 10 µM, stronger effect = higher value.
For `CCCC(=O)N1CC(=O)Nc2ccc(C)cc2C1c1ccc(F)cc1` (stereo not given), the inhibition was 0%.

For the molecule `O=C(COc1ccc2ccccc2c1)N1CCCC1`, the inhibition is 8%. `CCOC(=O)N1CCN(c2c(NCC3CCN(Cc4cccc(C)c4)CC3)c(=O)c2=O)CC1`: the inhibition is 4%.

Regarding `COc1ccc(C2CC(=O)C(C=NCCCN3CCOCC3)=C(O)C2)cc1` (stereo not given), the inhibition was 0%. The result for `CN1C(=O)C(O)(CC(=O)c2ccccc2O)c2cc(Br)ccc21` (stereo not given) reads 0%; that for `Cc1occc1-c1nnc(SCC(=O)NCC2CCCO2)n1C` (stereo not given), 7%; that for `CCCCOc1ccc(C(=O)N2CCC(C)CC2)cc1`, 0%. Take `C=CCOC(=O)C1=C(C)NC(=O)NC1c1cn(-c2ccccc2)nc1-c1cccs1` (stereo not given): the inhibition is 4%. The result for `CC(CCc1ccccc1)NC(=O)C1CCCN(c2nnc(-n3cccc3)s2)C1` (stereo not given) reads 0%; that for `COc1ccc2c(C(F)(F)F)cc(=O)oc2c1C`, 1%; that for `Cc1ccc(S(=O)(=O)N2CCN(C(=O)CN3C(=O)NC4(CCOc5ccccc54)C3=O)CC2)cc1` (stereo not given), 2%. For `O=C1CC(c2ccc(Cl)cc2)n2nc(N3C(=O)c4ccccc4C3=O)nc2N1` (stereo not given), the inhibition is 5%. Regarding `COc1ccc2nc3oc(C(=O)N4CCCCC4)cc3cc2c1`, the inhibition is 12%. As to `Cc1nnc(SCc2ccccc2F)n1NCc1cccs1`, the inhibition is 3%.

Turning to `O=C(Nc1ccc(N2CCOCC2)cc1)Nc1ccc2nc(-c3ccco3)c(-c3ccco3)nc2c1`, the inhibition is 4%. For `Fc1ccc(-c2nnc3ccc(N4CCCC4)nn23)cc1`, the inhibition is 1%. With `COc1cccc(NC(=O)N(Cc2ccco2)C(C)c2cccs2)c1` (stereo not given), the inhibition was 2%. In the case of `COc1cc(C2c3c(n[nH]c3C)C(=O)N2c2ccc(C)cc2)ccc1O` (stereo not given), the inhibition is 0%. The same measure for `O=S(=O)(NC1CCCCC1NS(=O)(=O)c1ccc(F)cc1)c1ccc(F)cc1` (stereo not given): 0%. For `COc1ccc(-c2nnc(SCCC(=O)O)n2-c2ccccc2)cc1`, the inhibition was 0%. As for `O=C(O)/C=C/c1ccc(O)c(O)c1`, the inhibition is 1%. The same measure for `O=C(c1ccco1)N1CCN(C2=NS(=O)(=O)c3ccccc32)CC1`: 0%; for `Cn1c(=O)c2c(nc(CN3CCCCC3)n2CCCc2ccccc2)n(C)c1=O`: 2%. In the case of `C=CCNC(=O)c1cccc(Br)c1`, the inhibition was 8%. The result for `Cc1cccc2cc(CN(CCCO)C(=O)Nc3ccc(Cl)cc3)c(=O)[nH]c12` reads 5%; that for `C=CCNc1nc2c(c(=O)n(C)c(=O)n2C)n1CCCCCC`, 0%. The result for `COc1ccc(/C=N/O)cc1COc1ccc(NC(C)=O)cc1` reads 1%; that for `CCN(CC)S(=O)(=O)c1cccc(-c2nnc(SCCOc3ccccc3C)o2)c1`, 1%; that for `O=C(CCC(=O)OCCCC(F)(F)C(F)(F)F)NC1CCCCC1`, 0%. The same measure for `CCOC(=O)N1CCN(c2cc3nccnc3cc2F)CC1`: 6%; for `OC(CN1CCN(c2ccccc2)CC1)c1ccc2c(c1)CCN2` (stereo not given): 0%; for `CCOC(=O)CSc1nc2c(c(-c3ccc(C)o3)c1C#N)CCCC2`: 0%. For `Cc1cc(-c2ccccc2)nc2cc(C(N)=O)nn12`, the inhibition is 12%. For `Cc1ccc(C)c(S(=O)(=O)C(C#N)c2nc3ccccc3nc2N2CC(C)OC(C)C2)c1` (stereo not given), the inhibition was 0%.

Regarding `Cc1ccc(-c2nnc(SC(C)C#N)n2N)cc1` (stereo not given), the inhibition was 3%. On to `CCOc1ccc(CCNc2nc3c(c(=O)n(C)c(=O)n3C)n2CC)cc1OCC`, for which the inhibition was 0%.

As to `CC1(C(=O)NC2CCCCC2)CCC(=O)N1Cc1cccs1` (stereo not given), the inhibition was 0%. In the case of `CCc1ccc(N(CC(=O)NC2CCCC2)S(=O)(=O)c2c(C)noc2C)cc1`, the inhibition was 1%. Take `CC1CCc2c(sc(N)c2C(N)=O)C1` (stereo not given): the inhibition is 0%.

Turning to `COC(=O)c1sc(N)c(C(=O)OC)c1CSc1nc2sc3c(c2c(=O)n1C)CCC3`, the inhibition was 0%.
